From PubChem BioAssay (NCI)
Compounds without any hit were thinned out: in the full panel of roughly 79,000, 15% have a hit. Active and inactive are the calls of the source. Cut-off read from the data, not from the text of the source: active = growth inhibition above about 70%; inactive = the rest.

Test: NCI Yeast Anticancer Drug Screen. Data for the rad14 strain (AID 159);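 note: 0% = growth of vehicle-treated control cultures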
Settings: S. cerevisiae rad14 strain growth inhibition, stronger effect = higher value
Protocol: Growth inhibition of yeast strains with defined genetic alterations is measured as a screen for potential anti-cancer activity. Selected strains with alterations in DNA damage repair or cell cycle control were exposed to compounds and growth inhibition was measured relative to vehicle treated controls. The strain used in this assay is rad14

Question: Which growth inhibition (at 1.2 µM) does the source give for `Cc1ccc(NC(Nc2ccc(C)cc2C)=C(C(Cl)=C(Cl)Cl)[N+](=O)[O-])c(C)c1` here?
Answer: 2% (inactive)

Question: What about the growth inhibition (at 3.7 µM) of the same molecule?
Answer: 2% (inactive)

Question: And the growth inhibition (at 11.0 µM)?
Answer: 25% (inactive)

Question: What about the growth inhibition (at 33.0 µM) of the same molecule?
Answer: 99% (active)

Question: What about the growth inhibition (at 100.0 µM) of the same molecule?
Answer: 94% (active)

Question: Which growth inhibition (at 1.2 µM) does the source give for `Nc1ccc(N=Nc2ccc(-c3ccc(O)cc3)cc2)c2ccc(S(=O)(=O)O)cc12` here?
Answer: -1% (inactive)

Question: And the growth inhibition (at 3.7 µM)?
Answer: -1% (inactive)

Question: And the growth inhibition (at 11.0 µM)?
Answer: 4% (inactive)

Question: And the growth inhibition (at 33.0 µM)?
Answer: 11% (inactive)

Question: What about the growth inhibition (at 100.0 µM) of the same molecule?
Answer: 30% (inactive)

Question: With `COc1ccc(C2CC(C)(N3CCCC3)Oc3cc4c(cc32)OCO4)cc1` (stereo not given) as the molecule, how does the growth inhibition (at 1.2 µM) read?
Answer: 0% (inactive)

Question: And the growth inhibition (at 3.7 µM)?
Answer: 0% (inactive)

Question: And the growth inhibition (at 11.0 µM)?
Answer: -1% (inactive)

Question: What about the growth inhibition (at 33.0 µM) of the same molecule?
Answer: 9% (inactive)

Question: And the growth inhibition (at 100.0 µM)?
Answer: 67% (inactive)

Question: What does the source list for `COc1ccc2cc(C(C)C(=O)N3CCOC3=O)ccc2c1` (stereo not given)?
Answer: growth inhibition (at 1.2 µM): -18% (inactive); growth inhibition (at 3.7 µM): -20% (inactive); growth inhibition (at 11.0 µM): -22% (inactive); growth inhibition (at 33.0 µM): -17% (inactive); growth inhibition (at 100.0 µM): 50% (inactive)

Question: For `COC(=N)c1ccc(O)c(C)c1`, which growth inhibition (at 1.2 µM) is on record?
Answer: -3% (inactive)

Question: And the growth inhibition (at 3.7 µM)?
Answer: 0% (inactive)

Question: And the growth inhibition (at 11.0 µM)?
Answer: -2% (inactive)

Question: And the growth inhibition (at 33.0 µM)?
Answer: -4% (inactive)

Question: And the growth inhibition (at 100.0 µM)?
Answer: -1% (inactive)

Question: For `CCCCCCCCCCCCCCN`, which growth inhibition (at 1.2 µM) is on record?
Answer: 20% (inactive)

Question: What about the growth inhibition (at 3.7 µM) of the same molecule?
Answer: 20% (inactive)

Question: And the growth inhibition (at 11.0 µM)?
Answer: 14% (inactive)

Question: And the growth inhibition (at 33.0 µM)?
Answer: 15% (inactive)

Question: And the growth inhibition (at 100.0 µM)?
Answer: 99% (active)

Question: What does the source list for `CCN(CC)CCNc1ccc(C)c2sc3ccc(O)cc3c(=O)c12`?
Answer: growth inhibition (at 1.2 µM): 23% (inactive); growth inhibition (at 3.7 µM): 29% (inactive); growth inhibition (at 11.0 µM): 34% (inactive); growth inhibition (at 33.0 µM): 93% (active); growth inhibition (at 100.0 µM): 99% (active)

Question: With `CC(C)S(=O)(=O)/C=C\S(=O)(=O)C(C)C` as the molecule, how does the growth inhibition (at 1.2 µM) read?
Answer: -3% (inactive)

Question: What about the growth inhibition (at 3.7 µM) of the same molecule?
Answer: 9% (inactive)

Question: What about the growth inhibition (at 11.0 µM) of the same molecule?
Answer: 36% (inactive)

Question: What about the growth inhibition (at 33.0 µM) of the same molecule?
Answer: 55% (inactive)

Question: And the growth inhibition (at 100.0 µM)?
Answer: 99% (active)
